These results are taken from PubChem BioAssay (NCI).

Among the test systems are SK-MEL-2 melanoma; EKVX NSCLC; SN12C renal; UO-31 renal; TK-10 renal; ACHN renal; CAKI-1 renal; A498 renal; CCRF-CEM leukemia; MOLT-4 leukemia; SR leukemia; RPMI-8226 leukemia; OVCAR-8 ovarian; OVCAR-5 ovarian; OVCAR-4 ovarian; SK-OV-3 ovarian; IGROV1 ovarian; OVCAR-3 ovarian; HS 578T breast; NCI/ADR-RES ovarian.
Test in all cases: NCI-60 one-dose screen, 48 h (100 = growth as untreated, 0 = no growth, -100 = all killed)
Common to all, as to settings: 10 µM unless noted

Structures are written as SMILES. This is part of a sample that, as a whole, favours compounds with a hit. Of some 83,000 tested, about 20% had one in any assay.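 Method: cells in 96-well plates; compound added at one concentration; 48 h incubation; percent growth measured; values under 10 scored active.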 Values without a mark were called inactive. The source made the active and inactive calls.

For the compound `Clc1ccccc1-c1cnn2cc(-c3ccccc3)cnc12`, the growth in the assay on SK-MEL-2 melanoma was 101%; in the assay on EKVX NSCLC, 83.3%; with SN12C renal, 79.5%; in the assay with UO-31 renal it was 84.6%; in the assay on TK-10 renal, 89.1%; in the assay with ACHN renal it was 74.1%. Moreover, the growth in the assay on CAKI-1 renal is 81.4%; in the assay with A498 renal, 72%; with CCRF-CEM leukemia it was 89.2%; in the assay with MOLT-4 leukemia, 83.7%; with SR leukemia it was 59.9%; in the assay on RPMI-8226 leukemia, 87.1%. Further, the growth in the assay with OVCAR-8 ovarian is 78.9%; in the assay on OVCAR-5 ovarian, 79.6%; in the assay with OVCAR-4 ovarian, 76.1%; in the assay with SK-OV-3 ovarian, 83.9%; with IGROV1 ovarian, 78.6%; with OVCAR-3 ovarian, 90%. For the same compound, the values for the growth in the assay with HS 578T breast and in the assay with NCI/ADR-RES ovarian were 74.4% and 83.7%, respectively.

As for `O=C(/C=C/C12c3ccccc3C(c3ccccc31)C1C(=O)NC(=O)C12)c1ccc(Br)cc1` (stereo not given), the growth is 52.2% in the assay on SK-MEL-2 melanoma; 60.2% in the assay with EKVX NSCLC; 46.2% in the assay on SN12C renal; 41.4% in the assay with UO-31 renal; 61.2% in the assay on TK-10 renal; 66.2% in the assay with ACHN renal. The growth with CAKI-1 renal was 56.4%; in the assay on A498 renal it was 60.2%; in the assay with CCRF-CEM leukemia, -3.91% (active); in the assay on MOLT-4 leukemia, 3.02% (active); in the assay on SR leukemia it was 14.4%; in the assay with RPMI-8226 leukemia it was -10.7% (active). Also, the growth was 19.6% in the assay with OVCAR-8 ovarian; 59.6% in the assay with OVCAR-5 ovarian; 63.9% in the assay on OVCAR-4 ovarian; 72.5% in the assay on SK-OV-3 ovarian; 48% with IGROV1 ovarian; 13% in the assay on OVCAR-3 ovarian. Also, the growth in the assay on HS 578T breast was 45.2%; with NCI/ADR-RES ovarian it was 45.1%.

As to `COc1cc(C(=O)n2nc(N3CCOCC3)c3cc(-n4cccc4)ccc32)cc(OC)c1OC`, the growth is 92.1% in the assay with SK-MEL-2 melanoma; 60.6% in the assay with EKVX NSCLC; 69% with SN12C renal; 32.9% in the assay with UO-31 renal; 88.4% in the assay on TK-10 renal; 49.8% in the assay with ACHN renal. Also, the growth with CAKI-1 renal is 60.6%; with A498 renal, 0.812% (active); in the assay with CCRF-CEM leukemia, 36.4%; in the assay with MOLT-4 leukemia, 33.1%; in the assay with SR leukemia, 6.85% (active); in the assay with RPMI-8226 leukemia, 42.6%. Further, the growth in the assay with OVCAR-8 ovarian was 64%; in the assay on OVCAR-5 ovarian, 98.3%; with OVCAR-4 ovarian, 68.5%; with SK-OV-3 ovarian it was 72.5%; in the assay with IGROV1 ovarian, 68%; with OVCAR-3 ovarian, 87.3%. For the same compound, the growth in the assay on HS 578T breast and with NCI/ADR-RES ovarian was 68.5% throughout.

As for `O=C1/C(=C\c2cccc3nccnc23)SC(=S)N1CCc1ccc(O)cc1`, the growth was 108% with SK-MEL-2 melanoma; 100% with EKVX NSCLC; 84.9% in the assay with SN12C renal; 62.1% with UO-31 renal; 121% in the assay on TK-10 renal; 97.3% in the assay on ACHN renal. The growth in the assay on CAKI-1 renal is 79.1%; with A498 renal, 105%; in the assay with CCRF-CEM leukemia, 67.2%; in the assay with MOLT-4 leukemia it was 93.1%; with SR leukemia it was 92.1%; in the assay with RPMI-8226 leukemia, 83%. Moreover, the growth is 99.1% in the assay with OVCAR-8 ovarian; 104% in the assay with OVCAR-5 ovarian; 89.4% in the assay on OVCAR-4 ovarian; 110% with SK-OV-3 ovarian; 95.4% in the assay with IGROV1 ovarian; 101% with OVCAR-3 ovarian. The growth with HS 578T breast was 95.4%; in the assay on NCI/ADR-RES ovarian it was 96.9%.

For `CCN(CC)Cc1cc(Nc2ccnc3cc(Cl)ccc23)ccc1O`, the growth in the assay with SK-MEL-2 melanoma was 111%; in the assay on EKVX NSCLC, 68.5%; in the assay with SN12C renal, 81.9%; with UO-31 renal it was 87.1%; in the assay with TK-10 renal it was 108%; in the assay with ACHN renal it was 100%. Besides, the growth with CAKI-1 renal was 88.3%; in the assay on A498 renal it was 95.7%; in the assay on CCRF-CEM leukemia, 88.8%; in the assay on MOLT-4 leukemia it was 100%; in the assay with SR leukemia, 82.7%; in the assay with RPMI-8226 leukemia, 93.3%. For the same compound, the growth in the assay with OVCAR-8 ovarian is 100%; in the assay on OVCAR-5 ovarian, 97.7%; with OVCAR-4 ovarian, 94.4%; in the assay with SK-OV-3 ovarian, 116%; with IGROV1 ovarian it was 88.4%; in the assay with OVCAR-3 ovarian, 88.5%. In addition, the growth in the assay with HS 578T breast is 91.6%; with NCI/ADR-RES ovarian, 93.9%.

Take `CC[C@]12C=CCN3CC[C@@]4(c5ccc(OC)cc5N(C)[C@H]4[C@@](O)(C(=O)OC)[C@@H]1OC(=O)CCC[P+](c1ccccc1)(c1ccccc1)c1ccccc1)[C@@H]32`: the growth with SK-MEL-2 melanoma was -65.3% (active); with EKVX NSCLC, 10.3%; with SN12C renal, 2.73% (active); in the assay on UO-31 renal, 80%; in the assay on TK-10 renal it was 22.3%; in the assay with ACHN renal, 89.9%. Further, the growth with CAKI-1 renal was 52.2%; with A498 renal, 13.7%; with CCRF-CEM leukemia, 11.1%; with MOLT-4 leukemia, 5.41% (active); with SR leukemia, 9.57% (active); with RPMI-8226 leukemia, -12.6% (active). For the same compound, the growth in the assay on OVCAR-8 ovarian was 3.13% (active); in the assay with OVCAR-5 ovarian it was 21.4%; in the assay with OVCAR-4 ovarian it was -3.58% (active); in the assay with SK-OV-3 ovarian, -21% (active); in the assay with IGROV1 ovarian it was -0.0574% (active); with OVCAR-3 ovarian, -2.49% (active). Also, the growth with HS 578T breast was 25.5%; in the assay with NCI/ADR-RES ovarian it was 100%.

On to `O=C(Nc1ccccc1N1CCCC1=O)c1oc2ccc(F)cc2c1-c1cnn(-c2ccccc2)c1`, for which the growth was 72.8% [50 µM] in the assay with SK-MEL-2 melanoma; 58.3% [50 µM] with EKVX NSCLC; 48.5% [50 µM] in the assay with SN12C renal; 9.1% [50 µM] (active) in the assay with UO-31 renal; 95.4% [50 µM] in the assay on TK-10 renal; 46% [50 µM] in the assay on ACHN renal. Also, the growth is 35.7% [50 µM] in the assay with CAKI-1 renal; 29.2% [50 µM] in the assay with A498 renal; 56.6% [50 µM] in the assay on CCRF-CEM leukemia; 37% [50 µM] in the assay with MOLT-4 leukemia; 61.6% [50 µM] with SR leukemia; 32.3% [50 µM] in the assay with RPMI-8226 leukemia. Moreover, the growth with OVCAR-8 ovarian is 20.5% [50 µM]; in the assay on OVCAR-5 ovarian, 87.8% [50 µM]; in the assay with OVCAR-4 ovarian it was 57.6% [50 µM]; in the assay with SK-OV-3 ovarian, 56.5% [50 µM]; in the assay with IGROV1 ovarian, 65.7% [50 µM]; in the assay with OVCAR-3 ovarian it was 72.4% [50 µM]. Further, the growth was 41.4% [50 µM] in the assay on HS 578T breast and 40.4% [50 µM] in the assay on NCI/ADR-RES ovarian.
